# The list is not random: actives were taken first. Their share in the collection is about 7.1%.
# IL1B secr inh: inflammasome signaling inhibition, IL-1 beta readout; THP-1 LPS/ATP IL-1B secretion, AlphaLISA, 16 h; stronger effect = lower value; activity change, % at 57.5 µM; 4.7% of 360,000 active; in the data active = activity change below about -50%; inconclusive = mostly about -30% to -49%; note: % is set by controls: 0 for no effect and ±100 for the full control effect
#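 Secreted IL-1B measured by AlphaLISA bead assay after 16 h compound exposure of THP-1 cells; compounds (final up to 57.5 uM) added 1 h before LPS (250 ng/mL) and ATP (1.25 mM) stimulation; lower signal means less secretion.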
# ATXN viability: reduces viability in counter-screen for ATXN expression inhibitors | AID 651635 | 0.49% of 400,000 active | S2 cells (HEK-293 line with an ATXN2-luciferase reporter) viability, CellTiter-Fluor protease fluorescence, 24 h | Potency, µM (series often up to 56.7 µM), hits mostly cytotoxic; note: potency is the fitted concentration of half-maximal effect; nearly all actives have a fitted effect of over 40% in size
# ATXN2 expr inh: reduces ATXN2 reporter expression in HEK-293 cells. 0.72% of 360,000 active. HEK-293 ATXN2-luciferase reporter, luminescence, 24 h. Potency, µM (top dose mostly 57 µM), for inactives: at the highest dose activity change, negative = inhibition, hits mostly inhibitors; note: potency is the fitted concentration of half-maximal effect; % is set by controls: 0 for no effect and ±100 for the full control effect; nearly all actives have a fitted effect of over 55% in size
#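 ATXN2-luciferase reporter cells (luciferase flanked by upstream and downstream ATXN2 gene portions) were treated 24 h at 37 °C with compounds at up to 57 uM. SteadyGlo luminescence gave expression; GF-AFC fluorescence gave viability.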
# PINK1 expr mod: PINK1 expression modulation. 0.2% of 410,000 active. PINK1 immunofluorescence, high-content cytometry, 24 h. Potency, µM (highest dose often 76.6 µM), without a hit: top-dose activation (PINK1 increase), usual class: activators. AID 624263; active = well fitted activation curve with a large enough effect; inconclusive = small, poorly fitted or top-dose-only effect; cell line not stated here; note: potency is the fitted concentration of half-maximal effect; % of control where 0% means no effect; nearly all actives have a fitted effect of over 65% in size
#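 Readout is PINK1 immunofluorescence, quantified alongside mitochondrial, cell and nuclear markers by laser-scanning microplate cytometry. Cells from a stable line were exposed to compound titrations (5 concentrations) for 24 hours, with CCCP controls.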
# SW480 rereplic: DNA re-replication induction in SW480 cells. SW480 DNA re-replication, Hoechst DNA content imaging, 48 h. Potency, µM (top dose mostly 46.1 µM), inactives show at the top dose re-replication activation, most hits filed as activators. 1.8% of 340,000 active. AID 624297; note: potency is the fitted concentration of half-maximal effect; % of control where 0% means no effect; nearly all actives have a fitted effect of over 55% in size
#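 Readout is total intensity of Hoechst-stained nuclei, excited at 405 nm and collected at 500-530 nm. Compound treatment lasted 48 hr at 37 C in 5% CO2 before staining.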
# MCF10A rereplic: inducers of DNA re-replication in MCF 10A breast cells; MCF 10A DNA re-replication, Hoechst nuclear intensity, 48 h; Potency, µM (doses to about 46.1 µM), for inactives: at the top dose activity, positive = re-replication, usual class: activators; 2.9% of 350,000 active; note: potency is the fitted concentration of half-maximal effect; % of control where 0% means no effect; nearly all actives have a fitted effect of over 50% in size
# * = called active by the depositor; i = inactive; ? = inconclusive; nt = no result given; [ ] = dose if it differs, or a comment. Unless noted, calls come from the whole dose curve; as a rule, active = well fitted curve in the direction sought with a large enough effect; inconclusive = small, poorly fitted or top-dose-only effect, or another doubt; inactive = no such curve, though single readings can be large; an effect the other way counts as inactive or inconclusive.
SMILES,IL1B secr inh,ATXN viability,ATXN2 expr inh,PINK1 expr mod,SW480 rereplic,MCF10A rereplic
Nc1ncnc2c1ncn2CCOc1ccccc1,0,i,13%,0%,-10%,4%
Cc1ccc(SCc2ccc(C(=O)Nc3cccc([N+](=O)[O-])c3)cc2)cc1,-13,i,-9%,10%[38.3 µM],8.2µM*,4.1µM*
CCN(CC)CCNCC(O)(c1ccc(Cl)cc1)c1ccc(Cl)cc1,-87*,i,1%,0%,?,7%
Nc1c(C(=O)Nc2cccc(Cl)c2Cl)sc2nc(-c3cccnc3)ccc12,0,nt,3%,12%,9.2µM*,5.2µM*
CN(C(=O)c1ccc2c(c1)N(Cc1ccc(F)cc1)C(=O)c1ccccc1S2(=O)=O)C1CCCCC1,nt,i,-23%,0%,nt,nt
CCOc1ccc(OCC)c(NC(=O)Cn2ncc3c4ccccc4n(Cc4ccccc4)c3c2=O)c1,nt,i,7%,4%,nt,nt
COc1ccc(C(=O)COc2ccccc2C#N)cc1,-18,nt,83%,-1%,1%,16µM*
Cc1ccccc1N1CCN(CCc2nnc3n2CCCC3)CC1,nt,i,8%,nt,nt,nt
Cc1nc(C(C)NC2CCN(c3cccc(NC(=O)c4ccncc4)c3)CC2)cs1 (centres undefined),nt,i,nt,-1%,nt,nt
CCOC(=O)c1c(C)[nH]c(C)c1C(=O)COC(=O)/C=C/c1ccc(OC)cc1,9,?,-13%,?,16µM*,8%
CCCCCNC(=O)c1ccc2c(c1)nc(C)n2-c1cccc(C)c1,nt,i,-15%,1%,nt,nt
Cc1cccc(C(=O)Nc2ccc(C(=O)c3ccccc3)cc2)c1,-80*,i,-22%,4%,?,?
O=C(Nc1ccc(Br)cc1)c1cc(-c2ccncc2)nc2ccccc12,13,i,-25%,13%,16µM*,?
CC(C(=O)N(C)Cc1cccc(F)c1)N1CCN(S(=O)(=O)c2ccc3c(c2)OCCCO3)CC1 (centres undefined),-59*,i,-19%,-1%,10%,13%
C=CCNc1nc(-c2ccccc2)c(C(=O)OCC)cc1C#N,0,i,-24%,9%,?,15µM*
Cc1ccccc1NC(=O)N1CCCC(c2nc(-c3ccc(F)cc3)no2)C1 (centres undefined),12,i,-6%,5%[38.3 µM],5%,3%
CN(C)c1ccc(C(=C2C=CC(=[N+](C)C)C=C2)c2ccc(N(C)C)cc2)cc1,nt,18µM*,7.7µM*,?,?,3%
O=C1CN(C(=O)COC(=O)CCC(=O)c2ccc(F)cc2)c2ccccc2N1,25,i,9%,0%,-1%,3%
COc1cccc(CNC(=O)c2ccc(-c3nc(COc4ccccc4)c(C)o3)cc2)c1,nt,i,-24%,1%,nt,nt
COc1cc(C2=NOC(C(=O)NCc3cccnc3)C2)cc(OC)c1OC (centres undefined),-4,i,0%,13%,?,17%
O=C(NCCc1ccc(Cl)cc1)c1cc(-c2ccc(Cl)cc2)n[nH]1,nt,i,-4%,0%,nt,nt
CC[C@@]1(c2ccccc2C)C(=O)N(C(=O)OC)N1C(=O)OC,-58*,i,16%,1%,-5%,-17%
O=C1CCCCN1CCC(=O)N1CCOc2ccc(C(O)C3CCCCC3)cc2C1 (centres undefined),nt,i,nt,1%,nt,nt
O=C(CSc1nc2c(c(=O)[nH]1)CN(Cc1ccc3c(c1)OCO3)CC2)Nc1cccc(Cl)c1,nt,?,-3%,0%,nt,nt
COC(=O)CSC1=C(C#N)C(c2ccc(C)o2)CC(=O)N1 (centres undefined),5,i,-27%,12%,5.8µM*,?
O=C1NC[C@H](Cc2ccccc2)N(C[C@@H]2CCCN2C[C@H](Cc2ccccc2)N2C[C@H](Cc3ccc(O)cc3)N(CCc3ccccc3)C(=O)C2=O)C1=O,-60*,i,-23%,2%,nt,nt
CCN(CC(=O)Nc1cc(S(=O)(=O)N2CCOCC2)ccc1Cl)Cc1ccccc1,-58*,?,?,2%,-15%,?
Cc1ccccc1NC(=O)c1cnn(-c2ccccc2)c1C,?,i,21%,-1%,-3%,?
